# In PubChem BioAssay (NCATS):
# Records with an inconclusive call do not appear. Activity calls are given as the source filed them. Unless noted, calls follow the shape of the dose curve; as a rule, active = well fitted curve in the direction sought with a large enough effect; inconclusive = small, poorly fitted or top-dose-only effect, or another doubt; inactive = no such curve, though single readings can be large; an effect the other way counts as inactive or inconclusive.
# Experiments:
# [1] = NCATS anti-infectives library activity on HEK293 viability as a counter-qHTS vs the C. elegans viability qHTS (AID 1745854); settings: HEK293 viability counter-screen; series mostly up to 41.8 µM;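 also: HEK293 cells exposed to compounds for 24 hr before the viability read; % is scaled to controls: 0 for no effect and ±100 for the full control effect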
# How it was run: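 HEK293 cells (1,500/well) exposed 24 hr at 37C to 1:5 titrations, up to 41.7 uM final; counter-screen to a C. elegans viability qHTS. Viability by CellTiter-Glo luminescence after 10 min at room temperature; digitonin as control.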
# [2] = molecular target: Lysosomal acid glucosylceramidase (Homo sapiens) (UniProt P04062); assay: Glucocerebrosidase-p2 (AID 348; in the data active = potency below about 10 µM; also: potency is read from the fitted curve at half-maximal effect); settings: purified GBA, blue fluorogenic substrate, 40 min
# Chain of Lysosomal acid glucosylceramidase (Homo sapiens) (P04062 whole entry, looked up): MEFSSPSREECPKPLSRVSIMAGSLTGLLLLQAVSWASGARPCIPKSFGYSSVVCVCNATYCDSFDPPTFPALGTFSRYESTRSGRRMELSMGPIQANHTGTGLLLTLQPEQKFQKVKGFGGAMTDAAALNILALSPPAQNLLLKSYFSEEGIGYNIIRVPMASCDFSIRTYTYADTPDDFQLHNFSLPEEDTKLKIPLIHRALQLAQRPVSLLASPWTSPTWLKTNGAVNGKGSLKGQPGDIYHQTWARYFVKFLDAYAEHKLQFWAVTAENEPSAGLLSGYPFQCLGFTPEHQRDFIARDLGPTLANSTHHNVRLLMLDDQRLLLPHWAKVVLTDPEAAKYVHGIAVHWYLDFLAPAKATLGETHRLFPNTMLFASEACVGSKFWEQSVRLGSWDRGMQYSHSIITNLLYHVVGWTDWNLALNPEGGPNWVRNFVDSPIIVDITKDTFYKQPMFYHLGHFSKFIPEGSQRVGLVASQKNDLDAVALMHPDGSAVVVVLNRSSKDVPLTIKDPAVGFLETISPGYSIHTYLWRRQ
# How it was run: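 Compounds titrated from 0.6 nM upwards against 0.2 nM enzyme in pH 5.9 citric acid/KH2PO4, taurocholate, tween-20; blue fluorogenic substrate 80 uM, 40 min room temperature, stopped and read Ex 365/Em 440 for AC50.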
# [3] = AP1 Signaling Pathway (AID 357; active = well fitted curve in either direction with a large enough effect, not every such curve was filed as active;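 also: ME-180 reporter cells stimulated with EGF at its EC50 level; % is scaled to controls: 0 for no effect and ±100 for the full control effect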); settings: ME-180 AP-1-bla reporter, EGF-induced, beta-lactamase ratio, 5 h; at 7.69 µM (top of the series) unless noted
# How it was run: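 Read-out was the 460nm/530nm emission ratio (excitation 405nm) after CCF4 loading for 2.5 hours at room temperature. Cells carried an AP-1-driven beta-lactamase reporter, were stimulated with EC50 EGF plus compound for 5 hours, and AC50 values came from titrations.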
# [4] = molecular target: Cytochrome P450 1A2 (Homo sapiens) (UniProt P05177); assay: p450-cyp1a2 (AID 410; calls by dose curve;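 also: -100% = full effect of reference inhibitor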); settings: recombinant CYP1A2, luciferin-ME demethylation, luminescence; series mostly up to 57 µM
# Chain of Cytochrome P450 1A2 (Homo sapiens) (P05177 whole entry, looked up): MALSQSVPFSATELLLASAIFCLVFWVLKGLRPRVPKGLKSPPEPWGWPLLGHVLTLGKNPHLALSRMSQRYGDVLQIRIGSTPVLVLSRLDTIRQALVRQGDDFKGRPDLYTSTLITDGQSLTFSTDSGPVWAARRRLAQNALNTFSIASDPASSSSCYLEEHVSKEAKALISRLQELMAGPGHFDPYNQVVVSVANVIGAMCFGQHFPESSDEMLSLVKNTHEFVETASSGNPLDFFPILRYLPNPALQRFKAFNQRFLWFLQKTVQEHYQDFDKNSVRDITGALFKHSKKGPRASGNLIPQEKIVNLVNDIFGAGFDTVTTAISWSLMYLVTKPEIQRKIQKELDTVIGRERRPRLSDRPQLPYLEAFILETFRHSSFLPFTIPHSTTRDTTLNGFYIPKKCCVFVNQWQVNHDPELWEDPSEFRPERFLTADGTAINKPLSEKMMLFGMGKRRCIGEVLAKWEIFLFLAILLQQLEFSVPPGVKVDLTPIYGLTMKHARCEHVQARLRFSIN
# How it was run: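 20nM CYP1A2 with 100uM Luciferin-ME (at Km) in 100mM KPO4; compound preincubated 10 min, NADPH regeneration added, 60 min at room temperature. Luciferin quantified by luminescence after detection reagent; normalized to 57 uM furafylline.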
# [5] = Stat Signaling Pathway (AID 446; active = well fitted curve in either direction with a large enough effect, not every such curve was filed as active;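 also: ME-180 cervical cancer cells given 40 pM IL-6 alongside compound; SIE-controlled beta-lactamase reporter measured as 460/530 nm FRET emission ratio; % is scaled to controls: 0 for no effect and ±100 for the full control effect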); settings: ME-180 (cervical carcinoma) SIE beta-lactamase reporter, IL-6 stimulated, 5 h; at 7.69 µM (top of the series) unless noted
# How it was run: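 IL-6/STAT signaling read in ME-180 cells via an SIE beta-lactamase reporter. Stimulus was 40 pM IL-6 (its AC50) for 5 hrs, so both activation and inhibition register.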
# [6] = molecular target: Glucocorticoid receptor (Homo sapiens) (UniProt P04150); assay: GR-GFP Redistribution (AID 450;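 active = compounds whose dose series gives a full or clear partial fitted curve of increased nuclear translocation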; also: potency is read from the fitted curve at half-maximal effect); settings: U2OS GR-GFP nuclear translocation, laser cytometry, 2 h
# Chain of Glucocorticoid receptor (Homo sapiens) (P04150 whole entry, looked up, the tested form may be a part): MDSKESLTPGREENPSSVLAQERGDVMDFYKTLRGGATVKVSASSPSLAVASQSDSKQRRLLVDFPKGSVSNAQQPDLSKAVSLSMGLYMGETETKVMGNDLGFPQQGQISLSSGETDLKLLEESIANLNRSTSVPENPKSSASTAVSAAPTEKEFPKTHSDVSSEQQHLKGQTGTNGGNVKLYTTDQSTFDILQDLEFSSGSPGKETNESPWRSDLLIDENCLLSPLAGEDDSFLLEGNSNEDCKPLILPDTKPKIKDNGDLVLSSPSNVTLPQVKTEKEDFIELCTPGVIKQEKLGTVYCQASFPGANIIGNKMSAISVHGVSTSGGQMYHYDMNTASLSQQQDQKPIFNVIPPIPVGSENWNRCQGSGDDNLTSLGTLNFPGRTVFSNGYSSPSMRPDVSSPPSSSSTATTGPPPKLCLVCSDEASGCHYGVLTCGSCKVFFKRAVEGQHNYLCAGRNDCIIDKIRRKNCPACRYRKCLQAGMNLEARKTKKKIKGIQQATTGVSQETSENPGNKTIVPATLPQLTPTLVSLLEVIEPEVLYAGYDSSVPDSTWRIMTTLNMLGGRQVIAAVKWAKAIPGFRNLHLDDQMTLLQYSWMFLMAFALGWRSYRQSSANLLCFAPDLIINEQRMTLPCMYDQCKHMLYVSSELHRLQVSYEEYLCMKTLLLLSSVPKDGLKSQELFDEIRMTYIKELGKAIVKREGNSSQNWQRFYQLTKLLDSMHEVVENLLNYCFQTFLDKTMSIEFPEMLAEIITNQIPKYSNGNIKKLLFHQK
# [7] = molecular target: Glucocorticoid receptor (Homo sapiens) (UniProt P04150); assay: GR-EFC Redistribution (AID 451; calls by dose curve; also: potency is read from the fitted curve at half-maximal effect); settings: CHO-K1 GR-EFC translocation, beta-gal luminescence, 2 h
# How it was run: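 Translocation of GR-ED fusion to nuclear EA restores b-gal, read by luminescence after 1 h room-temperature detection. Engineered CHO-K1 biosensor cells, 1,000/well, exposed 2 h at 37 C to titrations up to 46 uM final.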
# [8] = molecular target: Mitogen-activated protein kinase 10 (Mus musculus) (UniProt Q61831); assay: JNK3 AlphaScreen Assay (AID 530; active = well fitted curve in either direction with a large enough effect, not every such curve was filed as active;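 also: kinase came from lysate of stimulated human HepG2 cells; signal reports phosphorylation of biotinylated GST-cJun 1-79 at Ser73 with 10 µM ATP; % is scaled to controls: 0 for no effect and ±100 for the full control effect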); settings: JNK3 lysate, c-Jun phosphorylation; series mostly up to 57.1 µM
# How it was run: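 Compound titrations were preincubated 15 minutes at room temperature with substrate, antibody and pre-activated JNK3-containing HepG2 lysate. Reactions were started with 10 uM ATP and stopped with EDTA-containing bead buffer for AlphaScreen detection.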
# [9] = Confirmation and Secondary Assay for Modulators of Hemoglobin Beta Chain Splicing at IVS2 654 locus (AID 910); settings: HeLa EGFP-654 splicing reporter, GFP fluorescence, 48 h; series mostly up to 38.3 µM;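 also: HeLa cells stably carrying EGFP split by mutant beta-globin IVS2-654 intron; per-well total GFP intensity by laser scanning cytometry after 2-day treatment; % of control where 0% means no effect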
# How it was run: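 Readout: per-well total peak green fluorescence (488 nm ex, 500–520 nm em) from objects 5–250 µm, reflecting correct splicing of an EGFP-654 reporter. Compounds were applied for 2 days at 37 °C to overnight-plated HeLa EGFP-654 cells; controls were DMSO and 500 nM IVS2-654 PNA.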
# [10] = test system: Zika virus NS2B-NS3 protease (linked); assay: 384 well plate NINDS AMC confirmatory qHTS for Zika virus inhibitors (AID 1347163); settings: Recombinant NS2B-NS3 protease, Ac-VKTGKR-AMC fluorescence; series mostly up to 100 µM; also: potency is read from the fitted curve at half-maximal effect; nearly all actives have a fitted effect of over 50% in size
# How it was run: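 Linked NS2B-NS3 protease (final 5 nM, 30 nM or 60 nM) was preincubated with compounds (final up to 1 mM) for ~15 minutes. Ac-VKTGKR-AMC substrate (final 30 microM) then reacted for 25 minutes at room temperature in the dark. Fluorescence (ex 355/em 460 nm) was normalized to no-enzyme and no-inhibitor controls.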
# [11] = Cell Viability qHTS for small molecule stabilizers of the endoplasmic reticulum resident proteome (AID 1508629); settings: cell viability counter-screen, 100 nM thapsigargin for final 4 h;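 also: potency is read from the fitted curve at half-maximal effect; compound exposure about 46 h in total before the viability read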
# [12] = molecular target: Rap guanine nucleotide exchange factor 3 (Homo sapiens) (UniProt O95398); assay: Confirmatory qHTS for agonist of cAMP-regulated guanine nucleotide exchange factor 3 (EPAC1) (AID 1645881); settings: EPAC1 Rap1B BODIPY-GDP exchange fluorescence, 100% = cAMP control response; series mostly up to 154 µM;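 also: EPAC1 catalysed release of BODIPY-GDP from Rap1B seen as fluorescence loss; nearly all actives have a fitted effect of over 75% in size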
# Chain of Rap guanine nucleotide exchange factor 3 (Homo sapiens) (O95398 whole entry, looked up): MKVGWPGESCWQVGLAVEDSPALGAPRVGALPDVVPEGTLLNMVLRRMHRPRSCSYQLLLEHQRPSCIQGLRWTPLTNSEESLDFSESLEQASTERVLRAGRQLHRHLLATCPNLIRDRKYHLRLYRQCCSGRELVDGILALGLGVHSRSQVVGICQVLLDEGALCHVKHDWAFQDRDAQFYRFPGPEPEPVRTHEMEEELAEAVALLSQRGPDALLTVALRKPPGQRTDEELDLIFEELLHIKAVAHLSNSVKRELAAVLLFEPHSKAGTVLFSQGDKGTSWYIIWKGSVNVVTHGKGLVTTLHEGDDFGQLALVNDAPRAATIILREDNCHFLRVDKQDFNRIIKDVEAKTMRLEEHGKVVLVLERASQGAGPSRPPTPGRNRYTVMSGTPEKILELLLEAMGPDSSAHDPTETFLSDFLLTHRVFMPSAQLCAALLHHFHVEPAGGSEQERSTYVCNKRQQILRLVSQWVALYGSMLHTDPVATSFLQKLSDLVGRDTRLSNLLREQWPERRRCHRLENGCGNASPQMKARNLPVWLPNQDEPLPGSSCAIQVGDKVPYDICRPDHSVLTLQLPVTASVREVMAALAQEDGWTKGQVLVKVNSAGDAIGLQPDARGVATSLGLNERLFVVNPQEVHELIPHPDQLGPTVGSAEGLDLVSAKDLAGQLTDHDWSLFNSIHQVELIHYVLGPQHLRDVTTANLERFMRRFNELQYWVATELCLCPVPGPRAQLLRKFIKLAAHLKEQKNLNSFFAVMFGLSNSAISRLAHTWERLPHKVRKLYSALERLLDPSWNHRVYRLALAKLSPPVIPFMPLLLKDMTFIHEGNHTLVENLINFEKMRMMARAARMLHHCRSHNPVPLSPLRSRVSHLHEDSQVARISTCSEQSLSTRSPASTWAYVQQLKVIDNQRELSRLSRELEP
# [13] = molecular target: Rap guanine nucleotide exchange factor 4 (Homo sapiens) (UniProt Q8WZA2); assay: Confirmatory qHTS for agonist of cAMP-regulated guanine nucleotide exchange factor 4 (EPAC2) (AID 1645884); settings: EPAC2 GEF activity, Rap1B-BODIPY-GDP fluorescence, percent relative to cAMP agonist control; series mostly up to 154 µM;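 also: nucleotide exchange releases bodipy-GDP from Rap1 and this lowers its fluorescence; % is scaled to controls: 0 for no effect and ±100 for the full control effect; nearly all actives have a fitted effect of over 65% in size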
# Chain of Rap guanine nucleotide exchange factor 4 (Homo sapiens) (Q8WZA2 whole entry, looked up): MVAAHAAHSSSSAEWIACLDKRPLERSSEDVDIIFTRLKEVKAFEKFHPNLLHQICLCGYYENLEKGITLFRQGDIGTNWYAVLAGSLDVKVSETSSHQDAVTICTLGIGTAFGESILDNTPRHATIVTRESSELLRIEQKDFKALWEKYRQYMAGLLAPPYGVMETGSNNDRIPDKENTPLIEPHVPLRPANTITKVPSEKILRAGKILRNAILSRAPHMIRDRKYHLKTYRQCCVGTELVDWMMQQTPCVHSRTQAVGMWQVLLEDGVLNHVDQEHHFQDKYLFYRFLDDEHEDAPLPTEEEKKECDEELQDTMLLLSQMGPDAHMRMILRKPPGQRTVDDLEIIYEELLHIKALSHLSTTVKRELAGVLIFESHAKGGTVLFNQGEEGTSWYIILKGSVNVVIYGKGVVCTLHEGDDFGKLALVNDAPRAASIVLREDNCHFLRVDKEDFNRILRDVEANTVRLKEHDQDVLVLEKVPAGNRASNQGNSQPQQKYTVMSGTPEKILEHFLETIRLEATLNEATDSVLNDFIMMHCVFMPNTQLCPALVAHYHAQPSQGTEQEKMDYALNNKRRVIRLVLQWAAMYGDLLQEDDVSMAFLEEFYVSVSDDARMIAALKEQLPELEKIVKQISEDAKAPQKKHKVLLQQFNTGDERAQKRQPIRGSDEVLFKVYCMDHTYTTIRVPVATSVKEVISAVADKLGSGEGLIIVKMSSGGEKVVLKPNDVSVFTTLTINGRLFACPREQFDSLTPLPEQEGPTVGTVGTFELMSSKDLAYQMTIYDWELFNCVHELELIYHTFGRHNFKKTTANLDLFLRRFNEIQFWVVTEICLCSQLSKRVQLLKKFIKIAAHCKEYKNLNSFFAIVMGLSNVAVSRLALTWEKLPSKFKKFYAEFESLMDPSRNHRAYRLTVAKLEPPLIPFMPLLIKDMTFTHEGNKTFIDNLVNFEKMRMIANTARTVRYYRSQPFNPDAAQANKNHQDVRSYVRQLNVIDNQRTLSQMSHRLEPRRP
# [14] = molecular target: Rap guanine nucleotide exchange factor 4 (Homo sapiens) (UniProt Q8WZA2); assay: Confirmatory qHTS for antagonist of cAMP-regulated guanine nucleotide exchange factor 4 (EPAC2) (AID 1645885); settings: EPAC2 Rap1B-BODIPY-GDP exchange fluorescence, biochemical; series mostly up to 114 µM; also: % is scaled to controls: 0 for no effect and ±100 for the full control effect; nearly all actives have a fitted effect of over 25% in size
# [15] = molecular target: Catechol O-methyltransferase (Homo sapiens) (UniProt P21964); assay: Confirmatory Screen for Target Class Profiling of Small Molecule Inhibitors of Methyltransferases (AID 1745852; calls by dose curve; also: potency is read from the fitted curve at half-maximal effect); settings: MTase-Glo luminescence, SAH detection, recombinant enzyme; measured here: COMT max response; stronger effect = lower value
# Chain of Catechol O-methyltransferase (Homo sapiens) (P21964 whole entry, looked up): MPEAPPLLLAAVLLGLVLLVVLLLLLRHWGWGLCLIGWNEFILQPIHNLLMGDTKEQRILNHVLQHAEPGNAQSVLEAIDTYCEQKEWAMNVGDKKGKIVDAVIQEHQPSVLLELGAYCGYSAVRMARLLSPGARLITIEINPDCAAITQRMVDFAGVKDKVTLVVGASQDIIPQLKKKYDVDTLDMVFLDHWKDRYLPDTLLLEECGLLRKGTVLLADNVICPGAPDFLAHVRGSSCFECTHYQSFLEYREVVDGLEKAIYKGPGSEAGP
# [16] = molecular target: Guanidinoacetate N-methyltransferase (Homo sapiens) (UniProt Q14353); assay: as above; settings: MTase-Glo luminescence, SAH detection, recombinant enzyme; activity change, negative = inhibition: at 57.3 µM (top of the series)
# [17] = molecular target: Nicotinamide N-methyltransferase (Homo sapiens) (UniProt P40261); assay: as above; settings: MTase-Glo luminescence, SAH detection, recombinant enzyme; measured here: NNMT max response; stronger effect = lower value
# Chain of Nicotinamide N-methyltransferase (Homo sapiens) (P40261 whole entry, looked up): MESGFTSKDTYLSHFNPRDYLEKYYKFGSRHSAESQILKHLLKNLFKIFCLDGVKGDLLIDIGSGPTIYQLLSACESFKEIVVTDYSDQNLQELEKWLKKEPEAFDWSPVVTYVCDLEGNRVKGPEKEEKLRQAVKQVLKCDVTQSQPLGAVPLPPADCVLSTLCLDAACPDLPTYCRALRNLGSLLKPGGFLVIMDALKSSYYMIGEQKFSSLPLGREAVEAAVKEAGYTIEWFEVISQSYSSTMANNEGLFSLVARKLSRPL
# [18] = molecular target: Phenylethanolamine N-methyltransferase (Homo sapiens) (UniProt P11086); assay: as above; settings: MTase-Glo luminescence, SAH detection, recombinant enzyme; measured here: PNMT max response; stronger effect = lower value
# Chain of Phenylethanolamine N-methyltransferase (Homo sapiens) (P11086 whole entry, looked up): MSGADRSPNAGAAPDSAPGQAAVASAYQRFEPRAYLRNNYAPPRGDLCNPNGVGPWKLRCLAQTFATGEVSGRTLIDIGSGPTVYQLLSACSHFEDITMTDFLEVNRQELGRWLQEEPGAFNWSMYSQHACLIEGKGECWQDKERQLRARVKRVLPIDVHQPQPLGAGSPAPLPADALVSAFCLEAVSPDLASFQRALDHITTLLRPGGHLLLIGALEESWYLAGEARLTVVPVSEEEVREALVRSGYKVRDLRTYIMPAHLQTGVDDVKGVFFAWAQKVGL
# [19] = NCATS anti-infectives library activity on the primary C. elegans qHTS viability assay (AID 1745855; calls by dose curve); settings: C. elegans worm area imaging, day 7; series mostly up to 41.8 µM
# How it was run: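 Viability read-out is GFP fluorescence of PE254-GFP-FLuc C. elegans, measured by laser cytometry (488 nm) at day 0, 3 and 7. Ten L1 worms per well were incubated 7 days at 21 °C with compounds and bacterial capsules in S medium.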
# [20] = molecular target: DNA dC->dU-editing enzyme APOBEC-3G (Homo sapiens) (UniProt Q9HC16); assay: qHTS for inhibitors of Vif-A3G interactions: Validation (AID 588379); settings: Vif-A3G protein interaction assay; series mostly up to 46.1 µM; also: 0% is about no effect
# Chain of DNA dC->dU-editing enzyme APOBEC-3G (Homo sapiens) (Q9HC16 whole entry, looked up): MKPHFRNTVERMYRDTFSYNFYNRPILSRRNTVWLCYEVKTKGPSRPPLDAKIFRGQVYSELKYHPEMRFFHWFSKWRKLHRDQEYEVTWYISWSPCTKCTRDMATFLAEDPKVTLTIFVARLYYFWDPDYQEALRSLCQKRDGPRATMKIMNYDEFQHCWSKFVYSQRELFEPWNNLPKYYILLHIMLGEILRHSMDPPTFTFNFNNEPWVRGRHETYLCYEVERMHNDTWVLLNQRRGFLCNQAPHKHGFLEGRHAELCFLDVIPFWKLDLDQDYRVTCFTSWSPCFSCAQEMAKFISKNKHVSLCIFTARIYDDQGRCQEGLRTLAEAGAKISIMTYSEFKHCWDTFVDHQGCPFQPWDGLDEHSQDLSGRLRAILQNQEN
# How it was run: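 HeLa cells stably expressing Vif and A3G-eYFP, 700 cells/well, incubated overnight at 37 deg C, then exposed to compound overnight at 37 deg C. Inhibition of Vif-mediated degradation read as increased yellow fluorescence (Ex 488/Em 500-530) by laser-scanning cytometry.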
structure (smiles),measurement,setting,value
O=c1cc(-c2ccc(O)c(O)c2)oc2cc(O[C@@H]3O[C@H](CO)[C@@H](O)[C@H](O)[C@H]3O)cc(O)c12,Potency,[1],inactive
CC(C)=CCc1c2c(c3occ(-c4ccc(O)c(O)c4)c(=O)c3c1O)C=CC(C)(C)O2,Potency,[2],> 11.4 µM (inactive)
same,"activity change, negative = inhibition",[3],-0.16% (inactive)
same,"activity change, negative = inhibition",[4],-3% [at 2.29 µM] (inactive)
same,"activity, negative = inhibition",[5],-4.46% (inactive)
same,Potency,[6],> 46 µM (inactive)
same,Potency,[7],> 9.22 µM (inactive)
same,"activity change, negative = inhibition",[8],-1.7% [at 11.4 µM] (inactive)
same,outcome,[9],inactive
same,Potency,[10],7.08 µM (active)
same,Potency,[11],7.94 µM (active)
same,outcome,[12],inactive
same,outcome,[13],inactive
same,Potency,[14],inactive
CC1c2cccc(O)c2C(O)=C2C(=O)C3(O)C(O)=C(C(N)=O)C(=O)C(N(C)C)C3C(O)C21 (stereo unspecified),Potency,[10],282 µM (active)
COc1cc(C(=O)O)ccc1NC(=O)[C@@H]1N[C@@H](CC(C)(C)C)[C@](C#N)(c2ccc(Cl)cc2F)[C@H]1c1cccc(Cl)c1F,Potency,[10],31.6 µM (active)
same,activity,[15],-3.62%
same,Potency,[16],34.1 µM (active)
same,activity,[17],-47.6%
same,activity,[18],-14.4%
CC1COC2=C1C(=O)C(=O)c1c2ccc2c1CCCC2(C)C (stereo unspecified),outcome,[9],inactive
CN(C)c1cc(NC(=O)CNC(C)(C)C)c(O)c2c1C[C@H]1C[C@H]3[C@H](N(C)C)C(=O)C(C(N)=O)=C(O)[C@]3(O)C(=O)C1=C2O,Potency,[1],inactive
same,Potency,[19],inactive
O=C(OC[C@H]1O[C@@H](OC(=O)c2cc(O)c(O)c(O)c2)[C@H](OC(=O)c2cc(O)c(O)c(O)c2)[C@@H](OC(=O)c2cc(O)c(O)c(O)c2)[C@@H]1OC(=O)c1cc(O)c(O)c(O)c1)c1cc(O)c(O)c(O)c1,Potency,[19],inactive
O=C1CC(c2ccc(O)cc2)Oc2ccccc21 (stereo unspecified),outcome,[9],inactive
O=C1CC(c2ccc(O)cc2)Oc2cc(O)cc(O)c21 (stereo unspecified),outcome,[9],inactive
same,outcome,[20],inactive
O=C(/C=C/c1ccc(CN(CCO)CCc2c[nH]c3ccccc23)cc1)NO,activity,[15],18.9%
same,Potency,[16],34.3 µM (active)
same,activity,[17],-12.8%
same,activity,[18],-2.68%
O=C(/C=C/C#Cc1cccc(NS(=O)(=O)c2ccccc2)c1)NO,activity,[15],41.7%
same,"activity change, negative = inhibition",[16],-11.3%
same,activity,[17],-13.8%
same,activity,[18],1.13%
C=C[C@@](C)(O)CC[C@@H]1[C@@]2(C)CCCC(C)(C)[C@@H]2CC[C@@]1(C)O,outcome,[20],inactive
